According to PubChem BioAssay AID1903 (Southern Research Specialized Biocontainment Screening …, 2009):
Among all 310,000 compounds or so, about 1,200 (0.39%) were called active. How the calls were made is not given here. Not all results are given here. Results with a measured potency or affinity are listed apart.

Target: Large T antigen (Simian virus 40) (UniProt P03070)
Assay: SV40 large T antigen inhibitors, biochemical (AID 1903)
Settings: SV40 large T antigen ATPase/helicase inhibition assay; at 20 µM; stronger effect = higher value

Chain of Large T antigen (Simian virus 40) (P03070 whole entry, looked up): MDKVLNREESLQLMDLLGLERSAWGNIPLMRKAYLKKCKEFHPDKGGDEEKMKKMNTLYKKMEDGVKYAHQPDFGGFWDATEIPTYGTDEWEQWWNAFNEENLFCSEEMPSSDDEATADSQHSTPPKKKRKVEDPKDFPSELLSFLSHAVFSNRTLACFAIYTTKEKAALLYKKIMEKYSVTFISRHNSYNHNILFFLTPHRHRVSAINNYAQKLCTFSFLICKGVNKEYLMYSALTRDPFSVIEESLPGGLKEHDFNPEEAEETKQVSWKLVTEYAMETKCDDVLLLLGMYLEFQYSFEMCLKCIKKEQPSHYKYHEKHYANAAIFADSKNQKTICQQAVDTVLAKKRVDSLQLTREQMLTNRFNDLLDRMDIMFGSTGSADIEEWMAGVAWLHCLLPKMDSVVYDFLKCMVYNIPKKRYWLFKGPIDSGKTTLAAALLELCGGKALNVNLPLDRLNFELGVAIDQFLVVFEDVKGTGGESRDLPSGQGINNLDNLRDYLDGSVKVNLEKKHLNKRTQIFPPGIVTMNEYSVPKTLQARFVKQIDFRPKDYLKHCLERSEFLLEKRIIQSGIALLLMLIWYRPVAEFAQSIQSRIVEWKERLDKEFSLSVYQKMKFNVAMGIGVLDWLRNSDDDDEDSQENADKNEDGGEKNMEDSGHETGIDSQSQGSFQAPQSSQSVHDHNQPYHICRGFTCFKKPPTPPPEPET

inhibition, inactive:
COc1ccc(-c2cn[nH]c2-c2ccc(O)cc2O)cc1 25.6%
COc1ccccc1-c1cn[nH]c1-c1ccc(O)cc1O 36.1%
CC/C(=N/O)C(=O)c1ccc(Br)cc1 8.42%
Cc1ccccc1NC(=O)COC(=O)/C=C/c1cccc(C(F)(F)F)c1 3.86%
O=[N+]([O-])c1cc(S(=O)(=O)NC2=NCCCCC2)ccc1Cl 6.57%
O=C(N=Nc1ccc(NOC(=O)c2ccccc2Br)cc1)c1ccccc1O 11.6%
O=Nc1ccc(NOC(=O)c2ccccc2)cc1 19.7%
CCc1ccccc1N1CC(C(=O)O)CC1=O (stereo unspecified) -0.59%
O=C(O)C1CCN(C(=O)c2cccc3ccccc23)CC1 4.64%
Cc1cc(N2CCOCC2)nc2ccc(NC(=S)NC(C)C)cc12 4.55%
COc1ccc(NC(=O)/C=C/c2cc(OC)c(OC)c(OC)c2)cn1 7.41%
CS(=O)(=O)N(CC(=O)NC1CC1)C1CCCCC1 7.67%
Cc1csc(-c2cnn(-c3ccccc3)c2NC(=O)c2cccc(C(F)(F)F)c2)n1 0.685%
O=S(=O)(c1ccc(N2CCOCC2)c(Cl)c1)N1CCOCC1 7.49%
O=[N+]([O-])c1cc(S(=O)(=O)N2CCOCC2)ccc1N1CCCC1 -2.39%
Cc1ccc(C)n1-c1cc(S(=O)(=O)N2CCOCC2)ccc1N1CCCC1 1.24%
N#Cc1cc(S(=O)(=O)N2CCOCC2)ccc1N1CCOCC1 7.94%
CCSC1=C(C#N)C(c2cccc(Br)c2)CC(=O)N1 (stereo unspecified) 1.17%
CCOC(=O)c1[nH]c2ccc(OC)cc2c1N=CN(C)C 16.9%
CCn1nnnc1SCC(=O)Nc1cccc(NC(C)=O)c1 0.63%
Cc1ccc2nccc(C(=O)N3CCCC(Nc4ccc(F)cc4)C3)c2c1 (stereo unspecified) 14%
Cc1ccc(-c2noc(C3CCCN(C(=O)c4ccccc4Br)C3)n2)o1 (stereo unspecified) 15.6%
O=C(Nc1ccccc1)C1CC(=O)N(Cc2ccccc2)C1 (stereo unspecified) 27.5%
CC(=O)Nc1ccc(NC(=O)C2CC(=O)N(Cc3ccccc3)C2)cc1 (stereo unspecified) 27.7%
COc1ccc2nc(N3C(=O)CC(Cc4cc(C)cc(C)c4)C3=O)sc2c1 (stereo unspecified) -1.29%
COc1ccc(OCc2cc(C(=O)NC3CCOCC3)no2)c2ccccc12 12%
O=C1c2ccccc2C(=O)N1Cc1ccco1 4.84%
O=C1CC(=O)N(Cc2cccs2)C(=O)N1 22.2%
COC(=O)C1=C(C)N(Cc2ccco2)C(=O)C1 23.9%
O=C1C2C(C(=O)N1Cc1ccco1)C1C=CC2C12CC2 (stereo unspecified) -1.46%
COc1ccc(S(=O)(=O)N2CCCC(C(=O)N3CCOCC3)C2)cc1OC (stereo unspecified) 7.49%
CN(C)c1ccc(C(=O)N2CCN(c3cc(C(F)(F)F)nc4ccccc34)CC2)cc1 16.5%
Cc1ccc(Cc2c(C)nc3nc(SCC(=O)NCCCN4CCCC4)nn3c2C)cc1 9.31%
O=C1C(=O)N(Cc2cccnc2)C(c2ccc(Br)cc2)/C1=C(\O)c1ccc2c(c1)OCCO2 (stereo unspecified) 8.89%
O=C1/C(=C/c2cccs2)NC(=S)N1C1CC1 9.13%
CN(C)c1ncc(/C=C2/C(=O)NC(=S)N(C3CCCCC3)C2=O)cn1 10.9%
CN(C)c1ccc(/C=C/c2cc[n+](C)cc2)cc1 7.41%
CN(C)c1ccc(/C=C/c2ccncc2)cc1 25.2%
Cn1c(CCc2nc3ccccc3[nH]2)n[nH]c1=S 9.76%
CC(=O)NC1(c2ccccc2)CCN(C(=O)N2CCOCC2)CC1 4.59%
Cc1c(NS(=O)(=O)c2ccccc2F)c(=O)n(-c2ccccc2)n1C 3.58%
O=C(Nc1ccc2c(c1)CCC2)c1cccc(OC(F)F)c1 15.1%
CC(=O)Nc1ccc(NC(=O)CS(=O)(=O)c2cn(CC(=O)N3CCC(C)CC3)c3ccccc23)cc1 21.1%
NC(=S)N/N=C/c1coc2c(ccc3ccccc32)c1=O 10.7%
O=Cc1coc2ccc3ccccc3c2c1=O 12.7%
CC(C)Cn1c(=O)c2c(nc3n2CC(C)CN3Cc2ccccc2)n(C)c1=O (stereo unspecified) 9.7%
Cc1cc(C)n(-c2nc3ccccc3c(=O)n2OCC(=O)Nc2c(C)cccc2C)n1 1.06%
O=C1c2cccnc2C(=O)N1Cc1ccc(S(=O)(=O)N2CCN(c3ccccc3)CC2)cc1 -3.05%
CCc1ccccc1NC(=O)C1CCCN(c2ncnc3onc(-c4ccc(F)cc4)c23)C1 (stereo unspecified) 4.3%
COc1ccc(NC2CCCN(C(=O)CCc3ccncc3)C2)cc1OC (stereo unspecified) 35.9%
COc1ccc(NC2CCCN(Cc3cccc4cnccc34)C2)cc1 (stereo unspecified) 30.9%
COc1ccc(Br)cc1/C=C/C(=O)NC(=S)Nc1ccc(Cl)c(C(=O)O)c1 25.5%
COc1cc(/C=C2\SC(c3ccccc3)=NC2=O)cc(Cl)c1O 33.2%
CC(=O)Nc1ccc2oc(-c3cc(F)c(F)cc3Cl)nc2c1 0.785%
CCOC(=O)/C=C1\Nc2ccccc2OC1=O 28.2%
Cc1ccc2c(c1)NC(=O)C(CC(=O)O)O2 (stereo unspecified) 3.98%
CCCN(CCC)S(=O)(=O)c1ccc(NC(=O)C2CCCO2)cc1 (stereo unspecified) 3.88%
N/C(COc1ccc(C(=O)O)cc1)=N\O 0.11%
COc1ccc(CCNc2c3ccccc3nc3ccccc23)cc1OC 11.5%
OCCNc1c2ccccc2nc2ccccc12 12.6%
CCN(CC)CCN1C(=O)C(O)=C(C(=O)c2cc3ccccc3o2)C1c1cccnc1 (stereo unspecified) 2.07%
CCN(CC)CCN1C(=O)C(O)=C(C(=O)c2sc(C)nc2C)C1c1cccnc1 (stereo unspecified) 2.43%
O=C(O)CC(NS(=O)(=O)c1cccc2nsnc12)c1ccc(F)cc1 (stereo unspecified) 0.56%
O=c1c2ccccc2c2ccccc2c(=O)n1-c1ccccc1 4.04%
O=c1[nH]n(-c2ccccc2)c(=O)c2ccccc12 3.85%
COc1cccc(C(=O)Nc2cc(OC)ccc2NC(=O)c2ccco2)c1 17.6%
Nc1ccc2c(c1)C(=O)C(=O)c1ccccc1-2 15.6%
NCCN=C1NS(=O)(=O)c2ccccc21 7.44%
CC(=O)Nc1ccc(S(=O)(=O)Nc2nc3ccccc3nc2Nc2ccccc2)cc1 1.54%
COc1ccc(Nc2nc3ccccc3nc2NS(=O)(=O)c2ccc(NC(C)=O)cc2)cc1 12.8%
CC(=O)Nc1ccc(Nc2nc3ccccc3nc2NS(=O)(=O)c2ccccc2)cc1 23.5%
CC(=O)Nc1ccc(S(=O)(=O)Nc2nc3ccccc3nc2Nc2ccc(S(N)(=O)=O)cc2)cc1 6.12%
Cn1c(=O)c(C(=O)c2ccc(S(C)(=O)=O)c(Cl)c2Cl)c(O)c2ccccc21 17%
Cn1cc(C(=O)NCCO)c(=O)c2ccccc21 -1.83%
O=C(CSc1nnc(-c2ccccc2)n1CC1CCCO1)N1CCCC1 (stereo unspecified) 12.8%
Cc1nnc2ccc(-c3cccc(NS(=O)(=O)c4ccccc4Cl)c3)nn12 10.3%
CSc1ccccc1N=Cc1nc(-c2ccccc2)oc1O 8.02%
Cc1cccc(NCC(=O)c2c(N)n(C)c(=O)n(C)c2=O)c1C 4.72%
COC(=O)CN1C(c2cccc(Cl)c2)=Nc2ccc(Cl)cc2C1c1ccccc1 (stereo unspecified) 7.04%
COc1cccc(/C=N/n2c(SC)nnc2-c2ccccc2)c1O 26.3%
COc1ccc(/C=N/n2c(-c3n[nH]c4c3CCC4)n[nH]c2=S)cc1OC 23.9%
COc1cccc(/C=N/n2c(-c3cc(C)[nH]n3)n[nH]c2=S)c1OC 26.8%
COc1cc(/C=N/n2c(-c3cc(C)[nH]n3)n[nH]c2=S)cc(OC)c1O 24.5%
COc1cc(/C=N/n2c(C3CCCCC3)n[nH]c2=S)cc(OC)c1O 10.8%
COc1cc(/C=N/n2c(C3CCCCC3)n[nH]c2=S)ccc1O 21%
COc1ccc(CCNC(=O)CN(C)S(=O)(=O)c2ccc(Br)s2)cc1OC -4.17%
Cc1c(Cc2ccccc2)c(=O)oc2c(C)c(OCc3nn[nH]n3)ccc12 11.2%
CCN1CCc2c(OCC(=O)Nc3ccc4c(c3)OCCO4)cccc2C1=O 1.06%
Cc1cc(C)c(S(=O)(=O)c2ccc(Cl)cc2)c(=O)[nH]1 7.48%
CCOc1ccc(-c2[nH]nc3c2C(c2ccc4c(c2)OCO4)C(C#N)=C(N)O3)cc1OC (stereo unspecified) 17%
O=C(CN(c1ccccc1Cl)S(=O)(=O)c1ccccc1)N/N=C/c1ccccc1C(=O)O 9.75%
CC(=O)N1CCN(CC(=O)Nc2sccc2C#N)CC1 4.43%
CCOc1ccccc1NC(=O)C1CC2CCCC(C1)C2=O (stereo unspecified) 14.6%
CCc1ccccc1NC(=O)Cn1c(=O)n(-c2ccc(CC(=O)NCC3CCCO3)cc2)c(=O)c2ccccc21 (stereo unspecified) 23.2%
O=c1cc(-c2ccc([N+](=O)[O-])cc2)c2ccc(O)cc2o1 9.32%
CN(C)Cc1c(O)ccc2c(=O)c(-c3ccc(Cl)cc3)coc12 2.49%
